Out of some 5,500 compounds screened, about 2,000 (36%) were called active. Another 18% or so got no clear call; they are omitted. No stated cut-off is given here; in the data, active means normalized growth mostly below about 0.91 (no sharp cut-off); inconclusive means no clear call, values can overlap the other calls; inactive means mostly above about 0.92. Some of the results follow.
Experiment: chemical genetic growth profiling, strain panel (AID 1159580);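 further: tested at 20 µM; growth read once vehicle control cultures reached saturation at 30 °C; 1 = growth at the plate median or of vehicle wells; lower values mean less growth of the strain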
Settings: growth OD

Measured: normalized growth

CC1(C)C2CC[C@]3(C)C(C(=O)C=C4[C@@H]5C[C@@](C)(C(=O)O)CC[C@]5(C)CC[C@]43C)[C@@]2(C)CC[C@@H]1OC(=O)CCC(=O)O (stereo partly drawn)
inactive: S. cerevisiae deletion strains, locus YKL009W, strain mrt4, hits give low values 0.975 | S. cerevisiae deletion strains, locus YKL068W, hits give low values 0.986 | S. cerevisiae deletion strains, locus YKL085W, strain MDH1 (second series), hits give low values 0.984 | S. cerevisiae deletion strains, locus YKL085W, strain MDH1, hits give low values 0.984 | S. cerevisiae deletion strains, locus YKL160W, strain elf1, hits give low values 0.938 | S. cerevisiae deletion strains, locus YKL190W, strain CNB1, hits give low values 0.991 | S. cerevisiae deletion strains, locus YKR001C, strain vps1, hits give low values 0.999 | S. cerevisiae deletion strains, locus YKR026C, strain gcn3, hits give low values 0.987 | S. cerevisiae deletion strains, locus YKR091W, strain srl3, hits give low values 0.989 | S. cerevisiae deletion strains, locus YLL001W, strain dnm1, hits give low values 1 | S. cerevisiae deletion strains, locus YLL026W, hits give low values 0.977 | S. cerevisiae deletion strains, locus YLL041C, strain sdh2, hits give low values 0.982 | S. cerevisiae deletion strains, locus YLR027C, strain aat2, hits give low values 1 | S. cerevisiae deletion strains, locus YLR039C, strain RIC1, hits give low values 0.944 | S. cerevisiae deletion strains, locus YLR058C, strain SHM2, hits give low values 0.986 | S. cerevisiae deletion strains, locus YLR102C, strain apc9, hits give low values 0.996 | S. cerevisiae deletion strains, locus YLR221C, strain rsa3, hits give low values 1 | S. cerevisiae deletion strains, locus YLR258W, strain gsy2, hits give low values 0.98 | S. cerevisiae deletion strains, locus YLR262C, strain YPT6 (second series), hits give low values 0.962 | S. cerevisiae deletion strains, locus YLR262C, strain YPT6, hits give low values 0.91 | S. cerevisiae deletion strains, locus YLR268W, strain sec22, hits give low values 0.998 | S. cerevisiae deletion strains, locus YLR320W, strain mms22, hits give low values 0.999 | S. cerevisiae deletion strains, locus YLR330W, strain CHS5, hits give low values 0.992 | S. cerevisiae deletion strains, locus YLR342W, strain FKS1 (second series), hits give low values 0.995 | S. cerevisiae deletion strains, locus YLR342W, strain FKS1, hits give low values 0.985 | S. cerevisiae deletion strains, locus YLR357W, strain rsc2, hits give low values 0.967 | S. cerevisiae deletion strains, locus YLR370C, strain arc18, hits give low values 0.967 | S. cerevisiae deletion strains, locus YLR371W, strain rom2, hits give low values 1 | S. cerevisiae deletion strains, locus YLR384C, strain iki3, hits give low values 0.983 | S. cerevisiae deletion strains, locus YLR418C, strain cdc73, hits give low values 0.968 | S. cerevisiae deletion strains, locus YML016C, strain PPZ1, hits give low values 1 | S. cerevisiae deletion strains, locus YML032C, strain rad52, hits give low values 0.994 | S. cerevisiae deletion strains, locus YML120C, strain ndi1, hits give low values 0.997 | S. cerevisiae deletion strains, locus YML124C, strain tub3, hits give low values 1 | S. cerevisiae deletion strains, locus YMR058W, strain fet3, hits give low values 1.04 | S. cerevisiae deletion strains, locus YMR078C, strain ctf18, hits give low values 0.976 | S. cerevisiae deletion strains, locus YMR125W, strain sto1, hits give low values 0.975 | S. cerevisiae deletion strains, locus YMR129W, hits give low values 0.99 | S. cerevisiae deletion strains, locus YMR205C, strain PFK2, hits give low values 0.97 | S. cerevisiae deletion strains, locus YMR223W, strain ubp8, hits give low values 0.973 | S. cerevisiae deletion strains, locus YMR231W, strain pep5, hits give low values 0.978 | S. cerevisiae deletion strains, locus YMR263W, strain SAP30, hits give low values 1 | S. cerevisiae deletion strains, locus YMR307W, strain GAS1, hits give low values 1.01 | S. cerevisiae deletion strains, locus YNL067W, strain RPL9B, hits give low values 1.02 | S. cerevisiae deletion strains, locus YNL071W, strain lat1, hits give low values 0.994 | S. cerevisiae deletion strains, locus YNL183C, strain NPR1, hits give low values 0.991 | S. cerevisiae deletion strains, locus YNL209W, strain ssb2, hits give low values 0.967 | S. cerevisiae deletion strains, locus YNL233W, strain BNI4, hits give low values 1.03 | S. cerevisiae deletion strains, locus YNL248C, strain rpa49, hits give low values 0.909 | S. cerevisiae deletion strains, locus YNL250W, strain rad50, hits give low values 0.949 | S. cerevisiae deletion strains, locus YNL271C, strain bni1, hits give low values 0.983 | S. cerevisiae deletion strains, locus YNL298W, strain CLA4, hits give low values 0.997 | S. cerevisiae deletion strains, locus YNL307C, strain MCK1, hits give low values 0.992 | S. cerevisiae deletion strains, locus YNL322C, strain KRE1 (second series), hits give low values 0.979 | S. cerevisiae deletion strains, locus YNL322C, strain KRE1, hits give low values 0.99 | S. cerevisiae deletion strains, locus YNR049C, strain mso1, hits give low values 0.983 | S. cerevisiae deletion strains, locus YNR052C, strain pop2, hits give low values 0.975 | S. cerevisiae deletion strains, locus YOL006C, strain TOP1, hits give low values 1.04 | S. cerevisiae deletion strains, locus YOL012C, strain htz1 1.07 | S. cerevisiae deletion strains, locus YOL147C, strain pex11, hits give low values 0.989 | S. cerevisiae deletion strains, locus YOR001W, strain rrp6, hits give low values 1.03 | S. cerevisiae deletion strains, locus YOR061W, strain CKA2, hits give low values 0.991 | S. cerevisiae deletion strains, locus YOR069W, strain VPS5, hits give low values 0.982 | S. cerevisiae deletion strains, locus YOR070C, strain gyp1, hits give low values 0.986 | S. cerevisiae deletion strains, locus YOR080W, strain dia2, hits give low values 1.01 | S. cerevisiae deletion strains, locus YOR083W, strain WHI5, hits give low values 0.891 | S. cerevisiae deletion strains, locus YOR106W, strain vam3, hits give low values 0.896 | S. cerevisiae deletion strains, locus YOR136W, strain idh2, hits give low values 0.998 | S. cerevisiae deletion strains, locus YOR144C, strain elg1, hits give low values 1 | S. cerevisiae deletion strains, locus YOR184W, strain ser1, hits give low values 0.96 | S. cerevisiae deletion strains, locus YOR231W, strain MKK1, hits give low values 1.06 | S. cerevisiae deletion strains, locus YOR265W, strain rbl2, hits give low values 0.974 | S. cerevisiae deletion strains, locus YOR270C, strain vph1, hits give low values 0.867 | S. cerevisiae deletion strains, locus YOR290C, strain snf2, hits give low values 0.96 | S. cerevisiae deletion strains, locus YOR316C, strain cot1, hits give low values 0.992 | S. cerevisiae deletion strains, locus YPL051W, strain arl3, hits give low values 0.966 | S. cerevisiae deletion strains, locus YPL055C, strain LGE1, hits give low values 1.08 | S. cerevisiae deletion strains, locus YPL078C, strain atp4, hits give low values 0.962 | S. cerevisiae deletion strains, locus YPL106C, strain sse1, hits give low values 0.986 | S. cerevisiae deletion strains, locus YPL240C, strain hsp82, hits give low values 0.978 | S. cerevisiae deletion strains, locus YPL241C, strain CIN2, hits give low values 0.992 | S. cerevisiae deletion strains, locus YPL256C, strain CLN2, hits give low values 1.05 | S. cerevisiae deletion strains, locus YPR119W, strain clb2, hits give low values 0.992 | S. cerevisiae deletion strains, locus YPR141C, strain kar3, hits give low values 0.999 | S. cerevisiae deletion strains, locus YPR163C, strain tif3, hits give low values 0.983 | S. cerevisiae deletion strains, locus YPR167C, strain met16, hits give low values 0.99 | S. cerevisiae deletion strains, strain wtn01, hits give low values 0.976 | S. cerevisiae strains, strain wild type, hits give low values 0.991

Source: PubChem BioAssay AID1159580 (chemical genetic matrix, 2015)
